# PubChem BioAssay
# Values joined by “and” are separate entries in the source; they are usually repeats but may differ in a detail not shown here. Identical values can stand only once. Active and inactive are the calls of the source.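 The calls were made as follows, unless noted: active = compound raises GLP1 secretion from the human gut endocrine cells, with no numeric limit stated; inactive = the rest.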
# Tests used:
# [1] = Wnt pathway potentiators raising nuclear beta-catenin – imaging, WNT3A-conditioned medium, mouse C2C12, NPC library, primary screen (AID 1117326; in the data active = nuclear beta-catenin stimulation mostly above about 4.2%, no sharp cut-off; inactive = mostly below about 10%); conditions: stronger effect = higher value
# [2] = stimulators of insulin release from INS-1E, primary screen, cell-based, 5 mM glucose, NPC library (AID 1117329;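 active = compound raises insulin release from rat beta cells at 5 mM glucose, no numeric limit stated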); conditions: rat INS-1E insulin secretion, at 10 µM, stronger effect = higher value
# [3] = growth inhibition of GSK3B-pretreated HCT116 cells – cell-based, CellTiter-Glo, 0.2 to 20 µM (AID 1117336;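 active = compounds lowering colon cancer cell viability after pretreatment blocking the GSK3B kinase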); conditions: HCT116 viability after GSK3B inhibitor, at 20 µM, stronger effect = higher value
# [4] = inhibition of endothelial tube formation, primary screen, imaging, VEGF stimulated, CD31 staining, tube area, NPC library (AID 1117340;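 active = compound that reduces growth-factor-driven endothelial tube area in a mixed cell culture, no cutoff stated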); conditions: VEGF-stimulated ADSC/ECFC co-culture, at 10 µM, stronger effect = higher value
# [5] = GLP1 release stimulators, primary, NCI-H716, NPC library (AID 1117341); conditions: NCI-H716 cells, at 10 µM, stronger effect = higher value
# [6] = HCT116 colon cancer cell growth inhibition, primary screen, CellTiter-Glo luminescence, NPC library (AID 1117342;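 active = compounds that lower survival of HCT116 colon cancer cells in the luminescence readout, no numeric limit stated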); conditions: at 20 µM (top of the series)
# [7] = reduced SW480 viability measured with CellTiter-Glo, NPC library, primary (AID 1117343;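 active = compounds that lower viability of the colon cancer cells in the luminescence readout, with no numeric limit stated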); conditions: CellTiter-Glo luminescence; at 20 µM (top of the series)
# [8] = NPC library primary testing for decreased DLD-1 cell viability via CellTiter-Glo (AID 1117346;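 active = compounds that lower survival of DLD-1 colon cancer cells in the luminescence readout, no cutoff given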); conditions: DLD-1 viability, CellTiter-Glo luminescence; at 20 µM (top of the series)
# [9] = target: 6-phosphogluconate dehydrogenase, decarboxylating (Homo sapiens) (UniProt P52209); assay: inhibition of human phosphogluconate dehydrogenase – biochemical, recombinant enzyme, NADPH absorbance, primary screen (AID 1159550;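 active = at least 20% inhibition of 6-phosphogluconate dehydrogenase activity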); conditions: recombinant 6PGD, NADPH absorbance 341 nm; at 10 µM; stronger effect = higher value
# [10] = viability loss with induced miR-34 in A549 – imaging, A549 dox-inducible miR-34, nuclei and caspase counts, primary screen (AID 1347080;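 active = compounds whose cell count with miR-34 switched on is under 0.7 times the count with it off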); conditions: A549 miR-34 inducible, Hoechst nuclei count, 48 h
# [11] = target: NAD(+) hydrolase SARM1 (Homo sapiens) (UniProt Q6SZW1); assay: blocking NAD cleavage by SARM1 SAM-TIR – cell lysate, NAD-Glo luminescence (AID 1508614;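 active = compound whose remaining NAD level is above about 45 nM, limit read from the data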;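 also: higher remaining NAD means stronger inhibition of SARM1 NADase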); conditions: SAM-TIR HEK293T lysate NADase, at 1 µM, stronger effect = higher value
# [12] = target: Mitogen-activated protein kinase 7 (Homo sapiens) (UniProt Q13164); assay: Gal4-ERK5 driven luciferase induction – cell-based, HTS, primary screen (AID 1508626;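 active = luciferase signal above three times the same-plate solvent-only control wells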;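 also: luciferase driven by Gal4-ERK5 fusion binding five Gal4 sites before minimal TATA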); conditions: HeLa Gal4-ERK5 transactivation, 18 h, at 5 µM, stronger effect = higher value
# [13] = EMT-state selective cytotoxicity in co-culture – imaging, PC-3E GFP, TEM4-18 mCherry, primary screen (AID 1345086;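 active = compounds killing one labelled cell type while sparing the other, by normalised counts and ratio limits, not self-fluorescent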;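 as to all read-outs here: cells exposed to compound for 72 h before imaging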;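 as to red/green cell ratio (normalised): normalised mesenchymal count divided by normalised epithelial count so high means epithelial killing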); conditions: PC-3E GFP / TEM4-18 mCherry co-culture, imaging cell counts, at 1 µM; for red/green cell ratio (normalised): actives lie on both sides, counts scaled to control wells, 1 = unselective
# [14] = MELAS cybrid and Rieske KO viability enhancers – cell-based, MELAS cybrids, Rieske KO mouse fibroblasts, CellTiter-Glo, primary screen (AID 1508586;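 active = mean z-score across replicates of 1.96 or higher in either the MELAS or the Rieske mutant cell line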;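 also: z relative to plate mean and SD of compound and empty wells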); conditions: low glucose
# [15] = growth inhibition, single agents and combos, ICB984, cell-based, cisplatin or BGB combos, synergistic combos for chromothripsis tumors (AID 1671451; call rule not given here;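 also: cells exposed for 96 hours before readout; 0% = vehicle DMSO and 100% = killing by high DMSO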); conditions: ICB984 medulloblastoma cells, drug combinations, stronger effect = higher value
# [16] = modulation of C. elegans fzo-1 (AID 1259413; call rule not given here;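 also: fzo-1 mutant C. elegans worms in liquid wells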); conditions: C. elegans fzo-1 modulator screen, mean read-out; stronger effect = higher value
# [17] = test system: F380Y; assay: BK channel mutant inhibitors and activators – cell-based, U2OS BacMam, thallium flux, beta subunits, selectivity assay, profiling panel (AID 1259406;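 active = thallium flux through the channel raised or lowered by more than 3 SD from vehicle-only wells, actives on both sides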;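 also: initial slope of Thallos dye fluorescence rise after thallium is added; log ratio against the mean of 0.3% DMSO vehicle wells on the same plate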); conditions: U2OS BacMam BK variants, at 30 µM
# [18] = test system: F380Y/beta1; assay: as above; conditions: U2OS BacMam BK variants, at 30 µM
# [19] = test system: F380Y/beta2Delta; assay: as above; conditions: U2OS BacMam BK variants, at 30 µM
# [20] = stronger effect = lower value, cell number ratio, induced over uninduced
# [21] = measured here: relative caspase fold change +Dox/-Dox
# [22] = measured here: total cells with miR-34 induction, stronger effect = lower value
# [23] = measured here: total cells without miR-34 induction
# [24] = measured here: epithelial PC-3E GFP cell survival
# [25] = measured here: mesenchymal TEM4-18 mCherry cell survival
# [26] = MELAS cybrid survival, CellTiter-Glo 48 h, stronger effect = higher value
# [27] = Rieske KO mouse fibroblast survival, CellTiter-Glo 72 h
# NAD(+) hydrolase SARM1 (Homo sapiens), sequence (Q6SZW1 whole entry, looked up, the tested form may be a part): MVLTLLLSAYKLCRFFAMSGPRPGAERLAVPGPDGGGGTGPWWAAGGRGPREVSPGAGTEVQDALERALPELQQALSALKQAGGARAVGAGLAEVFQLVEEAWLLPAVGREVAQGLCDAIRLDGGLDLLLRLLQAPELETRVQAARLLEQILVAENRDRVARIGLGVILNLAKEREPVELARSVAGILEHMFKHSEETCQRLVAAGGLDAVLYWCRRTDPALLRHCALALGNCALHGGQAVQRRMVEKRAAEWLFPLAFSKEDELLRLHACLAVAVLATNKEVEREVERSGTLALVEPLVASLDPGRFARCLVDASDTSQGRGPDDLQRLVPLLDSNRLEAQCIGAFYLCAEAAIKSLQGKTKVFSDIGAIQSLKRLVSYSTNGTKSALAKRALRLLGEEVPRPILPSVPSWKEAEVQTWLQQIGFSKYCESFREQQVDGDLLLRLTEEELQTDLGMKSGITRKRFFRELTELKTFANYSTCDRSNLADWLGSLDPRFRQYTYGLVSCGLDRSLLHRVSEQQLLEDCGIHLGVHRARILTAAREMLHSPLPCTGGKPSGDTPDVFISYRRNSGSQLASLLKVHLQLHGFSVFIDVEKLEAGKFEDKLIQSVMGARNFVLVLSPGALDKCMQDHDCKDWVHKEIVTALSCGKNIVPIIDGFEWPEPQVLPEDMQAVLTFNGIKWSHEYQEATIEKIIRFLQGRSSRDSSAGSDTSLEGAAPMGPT
# 6-phosphogluconate dehydrogenase, decarboxylating (Homo sapiens), sequence (P52209 whole entry, looked up): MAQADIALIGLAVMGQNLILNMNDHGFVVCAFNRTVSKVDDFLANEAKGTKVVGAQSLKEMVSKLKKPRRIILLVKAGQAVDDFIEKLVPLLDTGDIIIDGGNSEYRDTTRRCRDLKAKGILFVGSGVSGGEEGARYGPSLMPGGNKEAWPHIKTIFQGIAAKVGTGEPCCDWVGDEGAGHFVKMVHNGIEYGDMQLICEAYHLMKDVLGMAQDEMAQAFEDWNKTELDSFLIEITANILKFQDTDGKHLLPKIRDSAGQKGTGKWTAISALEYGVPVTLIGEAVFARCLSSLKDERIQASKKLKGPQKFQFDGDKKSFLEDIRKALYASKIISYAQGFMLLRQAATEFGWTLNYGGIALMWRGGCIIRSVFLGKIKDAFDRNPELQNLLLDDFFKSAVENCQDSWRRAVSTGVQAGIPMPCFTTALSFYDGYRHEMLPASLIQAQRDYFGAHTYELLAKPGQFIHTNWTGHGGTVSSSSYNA
# Mitogen-activated protein kinase 7 (Homo sapiens), sequence (Q13164 whole entry, looked up, the tested form may be a part): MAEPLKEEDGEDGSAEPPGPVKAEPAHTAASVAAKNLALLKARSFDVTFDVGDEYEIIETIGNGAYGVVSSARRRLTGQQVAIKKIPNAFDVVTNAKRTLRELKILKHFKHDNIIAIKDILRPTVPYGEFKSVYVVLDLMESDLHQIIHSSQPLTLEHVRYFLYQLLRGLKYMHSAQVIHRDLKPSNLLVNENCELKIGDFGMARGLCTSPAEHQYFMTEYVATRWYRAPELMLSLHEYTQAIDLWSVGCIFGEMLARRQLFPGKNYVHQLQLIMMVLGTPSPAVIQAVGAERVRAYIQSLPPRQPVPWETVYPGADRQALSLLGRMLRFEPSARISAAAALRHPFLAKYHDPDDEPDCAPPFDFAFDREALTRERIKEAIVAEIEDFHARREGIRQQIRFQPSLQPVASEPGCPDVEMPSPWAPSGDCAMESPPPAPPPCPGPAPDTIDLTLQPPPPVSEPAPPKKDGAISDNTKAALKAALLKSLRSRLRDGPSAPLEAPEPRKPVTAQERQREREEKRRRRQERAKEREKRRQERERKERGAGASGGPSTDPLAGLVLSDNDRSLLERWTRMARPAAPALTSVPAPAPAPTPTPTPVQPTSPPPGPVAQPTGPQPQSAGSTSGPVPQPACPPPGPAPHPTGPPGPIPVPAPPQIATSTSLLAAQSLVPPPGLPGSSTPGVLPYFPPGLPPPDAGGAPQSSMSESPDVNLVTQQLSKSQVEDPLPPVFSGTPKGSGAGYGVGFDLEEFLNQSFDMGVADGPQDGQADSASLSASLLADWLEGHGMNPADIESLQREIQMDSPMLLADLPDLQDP
structure (smiles),measurement,setting,value
CC[C@H]1CN2CCc3cc(OC)c(OC)cc3[C@@H]2C[C@@H]1C[C@H]1NCCc2cc(OC)c(OC)cc21,nuclear beta-catenin stimulation,[1]; at 10 µM,12.4% (inactive)
same,nuclear beta-catenin stimulation,"[1]; stimulation, at 2 µM",9.1%
same,insulin secretion stimulation,[2],13.4% (inactive)
same,viability decrease,[3],82.1% (active)
same,tube area decrease,[4],110% (active)
same,GLP1 secretion stimulation,[5],2.4% (inactive)
same,inhibition of viability,[6],84.8% (active)
same,viability decrease (inhibition),[7],115% (active)
same,viability decrease (inhibition),[8],97% (active)
same,inhibition,[9],6.15% (inactive)
same,fold change,[10]; [20],1.04 (inactive) and 0.853 (inactive)
same,fold change,[10]; [21],1.32 and 1.38
same,cell count,[10]; [22],1340 and 1650
same,cell count,[10]; [23],1300 and 1930
same,remaining NAD,[11],10 nM (inactive)
same,luciferase signal,[12],24 AU (inactive)
CCN(CC)CCCC(C)Nc1c2ccc(Cl)cc2nc2ccc(OC)cc12 (stereo not given),nuclear beta-catenin stimulation,[1]; at 10 µM,3.9% (inactive)
same,nuclear beta-catenin stimulation,"[1]; stimulation, at 2 µM",1.8%
same,insulin secretion stimulation,[2],84.6% (active)
same,viability decrease,[3],103% (active)
same,tube area decrease,[4],97.1% (active)
same,GLP1 secretion stimulation,[5],7.1% (inactive)
same,inhibition of viability,[6],102% (active)
same,viability decrease (inhibition),[7],122% (active)
same,viability decrease (inhibition),[8],97.7% (active)
same,inhibition,[9],1.31% (inactive)
same,red/green cell ratio (normalised),[13],1.37 (inactive)
same,normalised cell number,[13]; [24],0.76
same,normalised cell number,[13]; [25],1.04
same,z-score,[14]; [26],0.298 and 1.99 (active) and 1.02
same,z-score,[14]; [27],6.25 and 5.35 and 3.32
same,remaining NAD,[11],10 nM (inactive)
same,luciferase signal,[12],1610 AU (active)
same,inhibition,"[15]; BGB IC20 combo, at 0.005 µM",-4.02%
same,inhibition,"[15]; BGB IC40 combo, at 0.005 µM",16.5%
same,inhibition,"[15]; BGB IC40 combo, at 0.05 µM",90.3%
same,inhibition,[15]; at 0.5 µM,-2.08% (inactive)
same,inhibition,"[15]; cisplatin combo, at 0.05 µM",90%
same,inhibition,"[15]; cisplatin combo, at 0.5 µM",-4.11%
same,inhibition,"[15]; cisplatin combo, at 5 µM",-21.6%
same,inhibition,"[15]; measured here: 5 uM single agent, at 5 µM",1.6%
CCOC(=O)[C@H](CCc1ccccc1)N[C@H]1CCc2ccccc2N(CC(=O)O)C1=O,nuclear beta-catenin stimulation,[1]; at 10 µM,27.7% (inactive)
same,nuclear beta-catenin stimulation,"[1]; stimulation, at 2 µM",2.2%
same,insulin secretion stimulation,[2],1.1% (inactive)
same,viability decrease,[3],-40.3% (inactive)
same,tube area decrease,[4],33.7% (inactive)
same,GLP1 secretion stimulation,[5],16.1% (inactive)
same,inhibition of viability,[6],51.1% (active)
same,viability decrease (inhibition),[7],102% (active)
same,viability decrease (inhibition),[8],44.2% (inactive)
same,inhibition,[9],-6.81% (inactive)
same,mean signal,[16],261 (inactive)
same,red/green cell ratio (normalised),[13],0.73 (inactive)
same,normalised cell number,[13]; [24],1.36
same,normalised cell number,[13]; [25],0.98
same,fold change,[10]; [20],0.89 (inactive) and 0.936 (inactive)
same,fold change,[10]; [21],2.29 and 1.38
same,cell count,[10]; [22],9000 and 10300
same,cell count,[10]; [23],10100 and 11000
same,z-score,[14]; [26],0.369 (inactive)
same,z-score,[14]; [27],0.328
same,remaining NAD,[11],10 nM (inactive)
same,luciferase signal,[12],92 AU (inactive)
same,log fold change Tl+ flux,[17],-0.0356 (inactive)
same,log fold change Tl+ flux,[18],0.0148 (inactive)
same,log fold change Tl+ flux,[19],-0.052 (inactive)
CCCCCCCCCCCCCCCCCC(=O)[O][Al],nuclear beta-catenin stimulation,[1]; at 10 µM,0.2% (inactive)
same,nuclear beta-catenin stimulation,"[1]; stimulation, at 2 µM",-0.8%
same,insulin secretion stimulation,[2],0.8% (inactive)
same,viability decrease,[3],2.3% (inactive)
same,tube area decrease,[4],-3.5% (inactive)
same,GLP1 secretion stimulation,[5],-1.2% (inactive)
same,inhibition of viability,[6],5.4% (inactive)
same,viability decrease (inhibition),[7],-3.6% (inactive)
same,viability decrease (inhibition),[8],-0.7% (inactive)
